# In PubChem BioAssay AID1159580 (chemical genetic matrix, 2015):
# Several values for one entry are separate records, joined by “and”; a condition that tells them apart may be missing. Equal values may be shown once. About 2,000 (36%) of roughly 5,500 compounds were called active. Another 18% or so got no clear call; they are omitted. Cut-off read from the data, not from the text of the source: active = normalized growth mostly below about 0.91 (no sharp cut-off); inconclusive = no clear call, values can overlap the other calls; inactive = mostly above about 0.92. Some of the results follow.
# Experiment: chemical genetic growth profiling, strain panel (AID 1159580);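 note: tested at 20 µM; growth read once vehicle control cultures reached saturation at 30 °C; 1 = growth at the plate median or of vehicle wells; lower values mean less growth of the strain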
# Conditions: S. cerevisiae deletion strains, growth OD
compound,measurement,setting,value
COC(=O)COc1cc(Cl)c(Cl)cc1Cl,normalized growth,"locus YAL013W, strain DEP1, stronger effect = lower value",0.982 (inactive)
same,normalized growth,"locus YAL021C, strain ccr4, stronger effect = lower value",0.993 (inactive)
same,normalized growth,"locus YAL026C, strain drs2, stronger effect = lower value",0.996 (inactive)
same,normalized growth,"locus YAL030W, strain snc1, stronger effect = lower value",0.998 (inactive)
same,normalized growth,"locus YBL061C, strain skt5, stronger effect = lower value",0.989 (inactive)
same,normalized growth,"locus YBR009C, strain hhf1, stronger effect = lower value",0.989 (inactive)
same,normalized growth,"locus YBR021W, strain FUR4, stronger effect = lower value",0.98 (inactive)
same,normalized growth,"locus YBR023C, strain chs3, stronger effect = lower value",0.99 (inactive)
same,normalized growth,"locus YBR171W, strain sec66, stronger effect = lower value",1.01 (inactive)
same,normalized growth,"locus YBR229C, strain ROT2, stronger effect = lower value",0.981 (inactive)
same,normalized growth,"locus YBR231C, strain swc5, stronger effect = lower value",0.99 (inactive)
same,normalized growth,"locus YBR279W, strain paf1, stronger effect = lower value",1 (inactive)
same,normalized growth,"locus YCL011C, strain gbp2, stronger effect = lower value",0.99 (inactive)
same,normalized growth,"locus YCL016C, strain dcc1, stronger effect = lower value",1.01 (inactive)
same,normalized growth,"locus YCL029C, strain bik1, stronger effect = lower value",0.957 (inactive)
same,normalized growth,"locus YCL061C, strain MRC1, stronger effect = lower value",0.985 (inactive)
same,normalized growth,"locus YCL069W, strain vba3, stronger effect = lower value",0.986 (inactive)
same,normalized growth,"locus YCR088W, strain abp1, stronger effect = lower value",0.985 (inactive)
same,normalized growth,"locus YDL005C, strain med2, stronger effect = lower value",1.01 (inactive)
same,normalized growth,"locus YDL035C, strain GPR1, stronger effect = lower value",1.01 (inactive)
same,normalized growth,"locus YDL040C, strain nat1, stronger effect = lower value",0.996 (inactive)
same,normalized growth,"locus YDL074C, strain BRE1, stronger effect = lower value",0.943 (inactive)
same,normalized growth,"locus YDL101C, strain DUN1, stronger effect = lower value",0.977 (inactive)
same,normalized growth,"locus YDL134C, strain PPH21, stronger effect = lower value",0.978 (inactive)
same,normalized growth,"locus YDL185W, strain tfp1, stronger effect = lower value",0.992 (inactive)
same,normalized growth,"locus YDL192W, strain arf1, stronger effect = lower value",0.989 (inactive)
same,normalized growth,"locus YDR001C, strain nth1, stronger effect = lower value",0.988 (inactive)
same,normalized growth,"locus YDR069C, strain doa4, stronger effect = lower value",1.02 (inactive)
same,normalized growth,"locus YDR101C, strain arx1, stronger effect = lower value",0.954 (inactive)
same,normalized growth,"locus YDR137W, strain rgp1, stronger effect = lower value",0.839 (active)
same,normalized growth,"locus YDR150W, strain NUM1, stronger effect = lower value",0.976 (inactive)
same,normalized growth,"locus YDR159W, strain sac3, stronger effect = lower value",0.973 (inactive)
same,normalized growth,"locus YDR162C, strain NBP2, stronger effect = lower value",0.965 (inactive)
same,normalized growth,"locus YDR195W, strain ref2",1.02 (inactive)
same,normalized growth,"locus YDR297W, strain sur2, stronger effect = lower value",1.02 (inactive)
same,normalized growth,"locus YDR318W, strain mcm21, stronger effect = lower value",0.955 (inactive)
same,normalized growth,"locus YDR334W, strain swr1, stronger effect = lower value",1 (inactive)
same,normalized growth,"locus YDR335W, strain msn5, stronger effect = lower value",1.01 (inactive)
same,normalized growth,"locus YDR388W, stronger effect = lower value",0.974 (inactive)
same,normalized growth,"locus YDR392W, strain spt3, stronger effect = lower value",0.963 (inactive)
same,normalized growth,"locus YDR502C, strain sam2, stronger effect = lower value",0.969 (inactive)
same,normalized growth,"locus YEL003W, strain gim4, stronger effect = lower value",1.01 (inactive)
same,normalized growth,"locus YEL037C, strain rad23, stronger effect = lower value",0.997 (inactive)
same,normalized growth,"locus YEL061C, strain CIN8 (second series), stronger effect = lower value",0.993 (inactive)
same,normalized growth,"locus YEL061C, strain CIN8, stronger effect = lower value",0.98 (inactive)
same,normalized growth,"locus YER015W, strain faa2, stronger effect = lower value",0.998 (inactive)
same,normalized growth,"locus YER016W, strain bim1, stronger effect = lower value",0.999 (inactive)
same,normalized growth,"locus YER110C, stronger effect = lower value",0.954 (inactive)
same,normalized growth,"locus YER111C, strain swi4, stronger effect = lower value",0.997 (inactive)
same,normalized growth,"locus YER155C, strain BEM2 (second series), stronger effect = lower value",1.01 (inactive)
same,normalized growth,"locus YER155C, strain BEM2, stronger effect = lower value",0.983 (inactive)
same,normalized growth,"locus YER167W, strain BCK2, stronger effect = lower value",0.975 (inactive)
same,normalized growth,"locus YFR010W, strain ubp6, stronger effect = lower value",1.01 (inactive)
same,normalized growth,"locus YGL078C, strain dbp3, stronger effect = lower value",0.96 (inactive)
same,normalized growth,"locus YGL086W, strain mad1, stronger effect = lower value",0.976 (inactive)
same,normalized growth,"locus YGL167C, strain pmr1, stronger effect = lower value",0.997 (inactive)
same,normalized growth,"locus YGL173C, strain kem1, stronger effect = lower value",0.998 (inactive)
same,normalized growth,"locus YGL227W, strain vid30, stronger effect = lower value",0.979 (inactive)
same,normalized growth,"locus YGL240W, strain doc1, stronger effect = lower value",0.995 (inactive)
same,normalized growth,"locus YGL248W, strain PDE1, stronger effect = lower value",0.987 (inactive)
same,normalized growth,"locus YGL253W, strain hxk2, stronger effect = lower value",1.01 (inactive)
same,normalized growth,"locus YGR078C, strain PAC10, stronger effect = lower value",0.968 (inactive)
same,normalized growth,"locus YGR135W, strain pre9, stronger effect = lower value",0.971 (inactive)
same,normalized growth,"locus YGR229C, strain SMI1, stronger effect = lower value",0.942 (inactive)
same,normalized growth,"locus YGR252W, strain gcn5, stronger effect = lower value",1 (inactive)
same,normalized growth,"locus YHR013C, strain ard1, stronger effect = lower value",1.13 (inactive)
same,normalized growth,"locus YHR027C, strain rpn1, stronger effect = lower value",1.03 (inactive)
same,normalized growth,"locus YHR030C, strain SLT2, stronger effect = lower value",0.967 (inactive) and 0.86 (inactive)
same,normalized growth,"locus YHR079C, strain IRE1 (second series), stronger effect = lower value",0.953 (inactive)
same,normalized growth,"locus YHR079C, strain IRE1, stronger effect = lower value",0.884 (inactive)
same,normalized growth,"locus YHR094C, strain hxt1, stronger effect = lower value",0.964 (inactive)
same,normalized growth,"locus YHR129C, strain ARP1, stronger effect = lower value",0.976 (inactive)
same,normalized growth,"locus YHR142W, strain chs7, stronger effect = lower value",0.988 (inactive)
same,normalized growth,"locus YHR200W, strain rpn10, stronger effect = lower value",0.982 (inactive)
same,normalized growth,"locus YIL066C, strain RNR3, stronger effect = lower value",0.948 (inactive)
same,normalized growth,"locus YIL073C, strain SPO22, stronger effect = lower value",1.04 (inactive)
same,normalized growth,"locus YIL125W, strain kgd1, stronger effect = lower value",0.957 (inactive)
same,normalized growth,"locus YIR030C, strain dcg1, stronger effect = lower value",0.953 (inactive)
same,normalized growth,"locus YJL092W, strain hpr5, stronger effect = lower value",0.989 (inactive)
same,normalized growth,"locus YJL095W, strain BCK1 (second series), stronger effect = lower value",0.991 (inactive)
same,normalized growth,"locus YJL095W, strain BCK1, stronger effect = lower value",0.853 (inactive) and 0.874 (active)
same,normalized growth,"locus YJL115W, strain asf1, stronger effect = lower value",1.01 (inactive)
same,normalized growth,"locus YJL129C, strain trk1, stronger effect = lower value",0.971 (inactive)
same,normalized growth,"locus YJL134W, strain LCB3, stronger effect = lower value",0.974 (inactive)
same,normalized growth,"locus YJL154C, strain vps35, stronger effect = lower value",0.99 (inactive)
same,normalized growth,"locus YJL164C, strain tpk1, stronger effect = lower value",0.997 (inactive)
same,normalized growth,"locus YJL166W, strain qcr8, stronger effect = lower value",0.995 (inactive)
same,normalized growth,"locus YJL168C, strain set2, stronger effect = lower value",0.976 (inactive)
same,normalized growth,"locus YJL187C, strain SWE1 (second series), stronger effect = lower value",0.983 (inactive)
same,normalized growth,"locus YJL187C, strain SWE1, stronger effect = lower value",1 (inactive)
same,normalized growth,"locus YJR043C, strain POL32, stronger effect = lower value",0.942 (inactive)
same,normalized growth,"locus YJR066W, strain TOR1, stronger effect = lower value",0.842 (inactive)
